Compounds without any hit were thinned out: in the full panel of roughly 83,000, 20% have a hit.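 Growth was measured after 48 h exposure to one concentration of compound in 96-well plates. Values under 10 count as active.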 Values without a mark were called inactive. Activity calls are given as the source filed them.
Legend:
Assay in all cases: NCI-60 one-dose screen, 48 h (100 = growth as untreated, 0 = no growth, -100 = all killed)
Conditions in all cases: 10 µM unless noted
NCI-H23 lung = system: NCI-H23 lung
NCI-H226 lung = system: NCI-H226 lung
NCI-H322M lung = system: NCI-H322M lung
HOP-62 NSCLC = system: HOP-62 NSCLC
NCI-H460 lung = system: NCI-H460 lung
HOP-92 NSCLC = system: HOP-92 NSCLC
NCI-H522 lung = system: NCI-H522 lung
786-0 renal = system: 786-0 renal
COLO 205 colon = system: COLO 205 colon
A549/ATCC NSCLC = system: A549/ATCC NSCLC

OC(CSc1ccccc1)CN1CCN(c2ccc(Cl)cc2)CC1 (configuration not stated)
growth (NCI-H23 lung): 107%
growth (NCI-H226 lung): 91.7%
growth (NCI-H322M lung): 110%
growth (HOP-62 NSCLC): 98.3%
growth (NCI-H460 lung): 109%
growth (HOP-92 NSCLC): 63.8%
growth (NCI-H522 lung): 90.3%
growth (786-0 renal): 95.3%
growth (COLO 205 colon): 107%

Oc1ccc(Cl)cc1C(c1cc(Cl)ccc1O)C(Cl)(Cl)Cl
growth (NCI-H23 lung): -25.2% (active)
growth (NCI-H226 lung): 22.5%
growth (NCI-H322M lung): 27.7%
growth (HOP-62 NSCLC): 14.1%
growth (NCI-H460 lung): -12% (active)
growth (HOP-92 NSCLC): -25.3% (active)
growth (A549/ATCC NSCLC): 28.7%
growth (786-0 renal): 15.2%
growth (COLO 205 colon): 49.4%

Cc1cc(I)nc2ccccc12
growth (NCI-H23 lung): 95.1%
growth (NCI-H226 lung): 104%
growth (NCI-H322M lung): 102%
growth (HOP-62 NSCLC): 105%
growth (NCI-H460 lung): 106%
growth (HOP-92 NSCLC): 93.5%
growth (786-0 renal): 105%
growth (COLO 205 colon): 106%

O=C(CBr)c1ccc(OC(=O)c2ccccc2)cc1
growth (NCI-H23 lung): 101%
growth (NCI-H226 lung): 113%
growth (NCI-H322M lung): 134%
growth (HOP-62 NSCLC): 99.9%
growth (NCI-H460 lung): 104%
growth (HOP-92 NSCLC): 88%
growth (COLO 205 colon): 109%

Cc1cc(=O)oc2cc(O)cc(O)c12
growth (NCI-H23 lung): 107%
growth (NCI-H226 lung): 97.7%
growth (NCI-H322M lung): 103%
growth (HOP-62 NSCLC): 87.2%
growth (NCI-H460 lung): 99%
growth (HOP-92 NSCLC): 100%
growth (NCI-H522 lung): 88.7%
growth (786-0 renal): 98%
growth (COLO 205 colon): 110%

Source: PubChem BioAssay (NCI)
